Reference: PubChem BioAssay AID651593 (National Center for Advancing Translational Sciences (NCATS), 2012)
Out of some 1,100 compounds screened, about 860 (78%) were called active. Roughly 19% stayed inconclusive and do not appear here. The call rests on the fitted dose curve; in most records, active means well fitted activation curve with a large enough effect; inconclusive means small, poorly fitted or top-dose-only effect; inactive means flat fitted curve, though single readings scatter. The set was probably picked from earlier hits. Some of the results follow.

experiment: qHTS of Nrf2 Activators: Hit Validation in Primary Assay; conditions: Nrf2/ARE reporter cell assay; Potency: activation; series mostly up to 46.1 µM; further: nearly all actives have a fitted effect of over 70% in size
Excerpt: Many diseases have some form of oxidative stress injury and ties to inflammation, causing a host of problems for the patient. The antioxidant response element (ARE) plays an important role in alleviating the harmful effects of oxidative stress. The antioxidant response element (ARE) is a transcriptional regulatory element involved in the activation of genes coding for a number of antioxidant proteins and detoxifying enzymes. These enzymes work in concert to protect tissues from oxidative insults and chemical toxicities in human hepatocytes and immune cells. The protective effects of ARE activation are primarily triggered through Nrf2 (NF-E2-related factor) binding to and activating AREs. It is known that Nrf2 controls the production of over 250 antioxidant and detoxification proteins (Hu et al., 2006), thereby protecting tissues by increasing cellular antioxidant content and suppressing inflammatory signaling pathways. The transcription factor Nrf2 is a central link between oxidative chemicals, such as phenolic antioxidants and electrophilic compounds, and the activation of ARE. Nrf2 levels are constitutively low as a consequence of its interaction with Keap1, which targets its degradation (Zipper and Mulcahy, 2002). Electrophiles react with key cysteine residues in Keap1, releasing Nrf2 and allowing its translocation to the nucleus. Once within the nucleus, Nrf2 complexes with coactivators such as p300, and binds to the AREs to induce gene transcription of cytoprotective enzymes, resulting in the prevention of toxicity. Activation of Nrf2 protects tissues by increasing cellular antioxidant content and suppressing inflammatory signaling pathways. Identifying novel and potent Nrf2 activators by using the AREc32 cell line to detect ARE activation by small molecules will lead to the identification and development of probes to study protective pathways in multiple tissues. These specific probes are essential to study the ARE pathway, and eventually to determine whether this pathway does activate genes that could protect against a host of diseases, including cardiovascular diseases, obesity, diabetes, Alzheimer's, and Parkinson's disease.
This project's aim is to identify novel and potent Nrf2 activators by using the AREc32 cell line to detect ARE activation by small molecules, which will lead to the identification and development of probes to study the ARE pathway.
NIH Chemical Genomics Center [NCGC]
NIH Molecular Libraries Probe Centers Network [MLPCN]
Assay Submitter (PI): Curtis Klaassen, University of Kansas Medical Center
Quantification of ARE activation after compound treatment was measured by the Steady-Glo Luciferase (R) assay system (Promega) in AREc32_fluc stable cells. The Steady-Glo reagent acts by cell lysis and generation of a luminescent signal proportional to ARE activation, through the luciferase reporter in the AREc32 stable cell line. AREc32_fluc cells were harvested from T225 flask and resuspended in phenol red free OPTI-MEM medium with 5% FBS. Then 5 microL of 200,000 cells/mL resuspended cells were dispensed into each well of white, solid bottom, 1536-well tissue culture-treated plates using a Multidrop Combi dispenser. After overnight culture at 37 degrees C with 5% CO2, a total of 23 nL of compounds at 5 selected concentrations from the MLSMR/Sytravon or positive control (40 uM stock of CDDO-IM and 2 mM of tBHQ) in DMSO was transferred to each well of the assay plate using a pintool (Kalypsys, San Diego, CA), and the plates were further incubated at 37 degrees C with 5% CO2 for 24 hours. After that, 2 microL of Steady Glo luminescent substrate mix (Promega) was added to each well. The plate was incubated at room temperature for 30 minutes. The plates were measured on a ViewLux plate reader (PerkinElmer) with clear filter.
Potency means the concentration at half of the fitted maximal effect.

Row | Structure (SMILES) | Potency
1 | FC(F)(F)c1cc(-c2ccco2)nc(-n2nnc3ccccc32)n1 | 2.59 µM (active)
2 | c1ccc2nc3c(ccc4ccccc43)cc2c1 | 9.2 µM (active)
3 | Cc1nc(NC(=O)/C=C/c2ccccc2)n[nH]1 | 3.66 µM (active)
4 | C/C(=N\Nc1ccc2nncn2n1)c1ccc(Cl)s1 | 3.66 µM (active)
5 | COc1ccc(OC)c(C=C2CCc3ccccc3C2=O)c1 | 2.91 µM (active)
6 | NS(=O)(=O)c1ccc(NC(=O)c2cc(-c3cccs3)nc3ccccc23)cc1 | inactive
7 | CC1CCN(CC2C(=O)O[C@@H]3C[C@@]4(C)CCC[C@H](C)C4=C[C@H]23)CC(C)(C)C1 (stereo partly specified) | 5.8 µM (active)
8 | CCCn1c(-c2cccs2)nc2nc3ccccc3nc21 | 1.84 µM (active)
9 | Cc1ccc(-c2nc(C=Nc3ccc(O)cc3)c(O)o2)cc1 | 16.4 µM (active)
10 | N/C(=N\OC(=O)/C=C/c1ccccc1)c1cccnc1 | 20.6 µM (active)
11 | O=C(Nc1cc2nn(-c3ccccc3)nc2cc1Cl)c1ccco1 | 1.64 µM (active)
12 | CSc1nc(Oc2ccc3ccccc3c2)c2sccc2n1 | 5.8 µM (active)
13 | Nc1nccc(/C=C/c2c(F)cccc2Cl)n1 | 9.2 µM (active)
14 | N#CC(=C1C=CC(=NO)C(Cl)=C1)c1ccccc1 | 5.17 µM (active)
15 | O=C(N/N=C/c1ccc(-c2cccc([N+](=O)[O-])c2)o1)c1cccs1 | 2.06 µM (active)
16 | Cc1cccc(NC(=S)NC(=O)c2ccc(Br)o2)c1 | 10.3 µM (active)
17 | COc1ccc(OC)c(NC(=O)C(C#N)=Cc2ccco2)c1 | 6.51 µM (active)
18 | CC(C)CCn1c(O)c(N=Nc2ccccn2)c2ccccc21 | 2.91 µM (active)
19 | Cc1cc(C)c(C#N)c(SCC(=O)c2ccccc2)n1 | 14.6 µM (active)
20 | O=C(Nc1ccccc1)c1cc([N+](=O)[O-])ccc1Cl | 1.46 µM (active)
21 | O=C(O)CCCCCN1C(=O)/C(=C\c2ccncc2)SC1=S | 2.91 µM (active)
22 | CN(Cc1ccccc1)C(=O)c1ccc([N+](=O)[O-])o1 | 16.4 µM (active)
23 | Cc1ccc([N+](=O)[O-])c(OCc2ncc(Cl)n2C)c1 | 18.4 µM (active)
24 | Cc1ccccc1CS(=O)(=O)c1cnc2ccccc2n1 | 16.4 µM (active)
25 | Cc1cc(C)c(-n2c(SCCS(=O)(=O)c3ccc(F)cc3)n[nH]c2=O)c(C)c1 | 20.6 µM (active)
26 | CCOc1ncccc1C(=O)NNC(=O)c1ccc(NS(=O)(=O)c2cccs2)cc1 | 2.59 µM (active)

Row | Structure (SMILES) | Potency
27 | Cc1nc(-c2ccccn2)sc1C(=O)Nc1ccc(F)cc1 | 2.31 µM (active)
28 | Fc1ccc2cc(-c3ccsc3)ncc2c1 | 7.31 µM (active)
29 | CC(OC(=O)/C=C/c1ccc2ccccc2n1)C(=O)Nc1ccc(S(N)(=O)=O)cc1 (stereo unspecified) | 20.6 µM (active)
30 | O=Cc1c(Sc2ccccn2)nc2ccccn2c1=O | 20.6 µM (active)
31 | O=[N+]([O-])c1ccc(SCc2ccco2)cc1N1CCOCC1 | 2.31 µM (active)
32 | Brc1cc2c(cc1/C=N/Nc1nc3ccccc3s1)OCO2 | 2.31 µM (active)
33 | COc1ccc(C2CC(c3cccs3)=Nc3ccccc3S2)cc1OC (stereo unspecified) | 20.6 µM (active)
34 | O=C(Nc1ccc(Br)c(Cl)c1)c1ccco1 | 2.06 µM (active)
35 | O=C(Nc1ccc(F)cc1)c1cc2ccccc2o1 | 3.66 µM (active)
36 | O=[N+]([O-])c1cccc(-c2nc(-c3ccccn3)no2)c1 | 2.06 µM (active)
37 | Cc1cccc2c(=O)n(C(=O)c3ccccc3)c(N)nc12 | 1.03 µM (active)
38 | COC(=O)C1=C(C)N(c2ccc(Br)cc2)C(=O)/C1=C\c1ccco1 | 18.4 µM (active)
39 | Cc1cc(C)c(C#N)c(OCC(=O)c2ccccc2)n1 | 5.17 µM (active)
40 | COc1cccc(/C=C2/CCC(CN(C)C)C2=O)c1 (stereo unspecified) | 3.66 µM (active)
41 | Cc1cc(SCC(=O)c2cccs2)nc2ccccc12 | 2.59 µM (active)
42 | O=C1C(=C2CCc3ccccc32)Cc2ccccc21 | 1.03 µM (active)
43 | O=[N+]([O-])c1ccccc1/C=C/C=N/n1c(-c2ccco2)n[nH]c1=S | 11.6 µM (active)
44 | O=C(Nc1cccc(/C=C/c2ccccn2)c1)c1ccc(-n2cncn2)cc1 | inactive
45 | COC(=O)c1ccccc1NC(=O)c1cc(-c2ccco2)on1 | 3.26 µM (active)
46 | Cc1sc2ncnc(NCc3ccco3)c2c1C | 3.66 µM (active)
47 | COc1ccccc1C(=O)COC(=O)c1cccs1 | 6.51 µM (active)
48 | S=C(NCc1ccco1)Nc1ccccn1 | 9.2 µM (active)
49 | O=C(C=Cc1ccco1)c1ccc2ccccc2c1 | 2.59 µM (active)
50 | NC(=O)c1oc2ccccc2c1NC(=O)c1ccccc1 | 2.59 µM (active)
51 | O=C(Nc1nc(=O)c2ccccc2s1)c1ccccc1 | 0.731 µM (active)
52 | O=C(CN1CCN(Cc2ccccc2Cl)CC1)N/N=C/C=C/c1ccco1 | 2.59 µM (active)

Row | Structure (SMILES) | Potency
53 | O=[N+]([O-])c1ccc(/C=C/c2ccc3cccc([N+](=O)[O-])c3n2)cc1 | 0.731 µM (active)
54 | O=C(NNC(=O)c1nc(Cl)ccc1Cl)c1ccc(F)cc1 | 11.6 µM (active)
55 | NC(=O)c1ccsc1NC(=O)COC(=O)[C@@H]1CCCN1C(=O)c1cccs1 | 6.51 µM (active)
56 | Cc1cc(=O)oc2cc(NC(=O)c3ccccc3Cl)ccc12 | 2.91 µM (active)
57 | Clc1ccc(/C=N/Nc2nnc(Cl)c3ccccc23)cc1 | 2.31 µM (active)
58 | O=C(NC(=S)Nc1nc(-c2ccccc2)cs1)c1cccs1 | 3.66 µM (active)
59 | O=C(/C=C/c1ccccc1Cl)Nn1cnc2ccccc2c1=O | 2.91 µM (active)
60 | C/C(=N\Nc1ccc(F)cc1F)c1ccc(Br)s1 | 16.4 µM (active)
61 | O=c1oc2ccc(Cl)cc2nc1/C=C(\O)c1ccco1 | 14.6 µM (active)
62 | O=C(/C=C\c1ccc2c(c1)OCO2)CC1(O)C(=O)Nc2ccccc21 (stereo unspecified) | 23.1 µM (active)
63 | C=C(C)CNC(=S)N/N=C(\C)c1ccc(Cl)s1 | 2.59 µM (active)
64 | Cn1c(/C(C#N)=C(\O)c2cc(Cl)sc2Cl)nc2ccccc21 | 2.31 µM (active)
65 | O=C1C(=Cc2cccc(F)c2)Cc2ccccc21 | 13 µM (active)
66 | COC(=O)c1sccc1NC(=O)c1ccc(Br)s1 | 7.31 µM (active)
67 | O=C(NC(=S)Nc1ccc(Cl)cn1)c1cccs1 | 2.91 µM (active)
68 | O=C(Nc1nccs1)c1cc(-c2ccco2)nc2ccccc12 | 8.2 µM (active)
69 | O=C(CCS(=O)(=O)c1ccccc1)Nc1nc(-c2ccccn2)cs1 | 18.4 µM (active)
70 | COCCNc1ccc(-c2nc(-c3ccco3)no2)cc1[N+](=O)[O-] | 1.46 µM (active)
71 | O=C1/C(=C/c2ccccc2O)SC(=S)N1Cc1cccnc1 | 4.61 µM (active)
72 | Cn1c(=O)n(C)c2cc(NC(=O)c3cccc([N+](=O)[O-])c3)c(Br)cc21 | 13 µM (active)
73 | O=C(NN/C(=N/S(=O)(=O)c1ccc(Cl)cc1)c1ccccc1)c1cccc(Cl)c1 | 9.2 µM (active)
74 | O=C(CN1CCS(=O)(=O)CC1)N/N=C/c1cccc(C(F)(F)F)c1 | 2.31 µM (active)
75 | CC(=O)Nc1ccc(O)c(-c2nc3ccccc3s2)c1 | 2.06 µM (active)
76 | O=C(Nc1cccc(F)c1)c1cc(-c2ccco2)nc2ccccc12 | 2.06 µM (active)
77 | CCCN(C(=O)c1ccco1)c1nnc(-c2ccccc2C)s1 | 8.2 µM (active)
78 | CN1c2ccsc2/C(=N/Nc2ccccc2)CS1(=O)=O | 2.31 µM (active)

Row | Structure (SMILES) | Potency
79 | COc1cc(OC)cc(-c2nc3ccccc3s2)c1 | 13 µM (active)
80 | O=[N+]([O-])c1ccc(Cl)cc1C=NNc1ccccn1 | 3.26 µM (active)
81 | COc1ccc(Cl)cc1-c1nc(-c2ccncc2)no1 | 4.61 µM (active)
82 | Nc1ccc2c(Cl)cc(Cl)cc2c1 | 2.31 µM (active)
83 | CCOc1c(Br)cc(C(N)=O)cc1OCc1ccccc1 | inactive
84 | Cc1csc(NC(=O)c2cc(-c3ccco3)nc3ccccc23)n1 | 2.59 µM (active)
85 | Cc1ccsc1-c1ccnc(-n2cccc2)n1 | 11.6 µM (active)
86 | Cc1cc(NC(=O)c2ccccc2)nc2c1c(=O)oc1ccccc12 | 1.46 µM (active)
87 | Nc1nc(-c2ccccc2)cc(-c2ccccc2O)n1 | 4.11 µM (active)
88 | O=C1C(=Cc2ccco2)CCCC1=Cc1ccco1 | 3.26 µM (active)
89 | CS/C(=C\C(=O)c1ccco1)Nc1ccccc1Cl | 4.61 µM (active)
90 | CC(=NNc1ccc2ccccc2n1)c1ccccc1O | 3.66 µM (active)
91 | Cc1ccccc1/C=C1\C(=O)Nc2ccc(F)cc21 | 5.17 µM (active)
92 | CCN=c1scc(C)n1/N=C/c1ccsc1 | 7.31 µM (active)
93 | FC(F)(F)c1cc(-c2cccs2)nc(NCc2ccco2)n1 | 4.61 µM (active)
94 | COC(=O)c1sccc1NC(=O)c1cccc(F)c1 | 18.4 µM (active)
95 | CC(=O)c1cc2c(cc1NC(=O)CSc1nc3ccccc3o1)OCO2 | 8.2 µM (active)
96 | COCCN(C(=O)COC(=O)/C=C/c1ccccc1Cl)c1c(N)n(Cc2ccccc2)c(=O)[nH]c1=O | 11.6 µM (active)
97 | COC(=O)c1sccc1NC(=O)c1csc(C)c1 | 4.61 µM (active)
98 | O=C(/C=C/Nc1ccc(F)c(Cl)c1)c1ccco1 | 1.3 µM (active)
99 | Cc1ccc([N+](=O)[O-])cc1NC(=O)c1ccccc1 | 7.31 µM (active)
100 | CCCC(=O)Nc1sc(C)c(C)c1C#N | 14.6 µM (active)
101 | c1ccc(N/N=C2\CCCc3ccccc32)nc1 | 14.6 µM (active)
